In PubChem BioAssay AID2284201 (EPA ToxCast):
Calls of active or inactive are those of the source. Rule for the calls: active = hit-call score of the fitted dose curve at least 0.9, where 1 is the maximum; inactive = score below 0.9.

target: SLC6A2 (gene 6530) (UniProt P23975); assay: ERF_FR_TR_hSLC6A2: Eurofins (ERF) Radioligand Transport Binding LeadHunter Assay for human Norepinephrine NET Antagonism, conducted at France lab site
Experimental: ERF_FR_TR_hSLC6A2 is a biochemical, single-readout assay that uses extracted gene-proteins in a cell-free assay. Measurements were taken 2 hour after chemical dosing in a 96-well plate. See NET Human Norepinephrine Transporter Binding (Antagonist Radioligand) Assay, Cerep.ERF_FR_TR_hSLC6A2 is an assay component calculated from the ERF_FR_TR_hSLC6A2 assay. It is designed to measure radioligand binding using a type of binding reporter as detected by scintillation counting with radiometry technology.Data from the assay component ERF_FR_TR_hSLC6A2 was analyzed at the assay endpoint, ERF_FR_TR_hSLC6A2, in the positive analysis fitting direction relative to DMSO as the negative control and baseline of activity. Using a type of binding reporter, loss-of-signal activity can be used to understand changes in enzymatic activity as they relate to gene SLC6A2. To generalize the intended target to other relatable targets, this assay endpoint is annotated to the transporter intended target family, where the subfamily is SLC6 / Monoamine.
Human cells are incubated for 120 minutes at 4C with [3H]nisoxetine (1 nM) ligand and protriptyline as control inhibitor. Test Sample Requirements: Minimum for 1) Screen: 60 ul of 10 mM stock -OR- 1 mg (pre-weighed) for 10 uM final testing. 2) Dose Response: 90 ul of 10 mM stock -OR- 1 mg (pre-weighed) for a top concentration at 10 uM.

Sequence of SLC6A2 (gene 6530) (P23975 whole entry, looked up): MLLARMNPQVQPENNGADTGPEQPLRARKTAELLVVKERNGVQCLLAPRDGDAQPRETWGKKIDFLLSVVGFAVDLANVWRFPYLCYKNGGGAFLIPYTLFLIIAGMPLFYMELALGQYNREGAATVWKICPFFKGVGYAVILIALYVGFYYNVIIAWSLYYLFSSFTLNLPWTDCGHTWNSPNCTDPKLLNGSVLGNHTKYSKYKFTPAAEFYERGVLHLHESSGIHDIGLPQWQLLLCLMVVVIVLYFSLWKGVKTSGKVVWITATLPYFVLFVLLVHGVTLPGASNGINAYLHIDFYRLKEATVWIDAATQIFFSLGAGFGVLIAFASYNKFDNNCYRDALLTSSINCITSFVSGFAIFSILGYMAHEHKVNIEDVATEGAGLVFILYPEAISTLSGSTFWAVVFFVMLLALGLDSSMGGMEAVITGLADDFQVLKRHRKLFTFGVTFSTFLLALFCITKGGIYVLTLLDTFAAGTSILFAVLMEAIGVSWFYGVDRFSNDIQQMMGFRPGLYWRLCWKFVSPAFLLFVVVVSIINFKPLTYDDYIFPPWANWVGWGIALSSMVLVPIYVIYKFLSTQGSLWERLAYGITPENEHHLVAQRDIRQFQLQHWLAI

| SMILES | AC50 | outcome |
| --- | --- | --- |
| O=C(/C=C/c1ccc(O)cc1)CC(=O)/C=C/c1ccc(O)cc1 | 2120 nM (active) |  |
| COc1cc(/C=C/C(=O)CC(=O)/C=C/c2ccc(O)c(OC)c2)ccc1O | 2630 nM (active) |  |
| CCCCC[C@H](O)CC(=O)CCc1ccc(O)c(OC)c1 |  | inactive |
| COc1cc(CCC(=O)CC(=O)CCc2ccc(O)c(OC)c2)ccc1O |  | inactive |
